In the library only some 8.7% were active in any assay of this set; here they are far more common.
JMJD2A Tudor inh: JMJD2A Tudor domain (human) inhibition; Potency, µM (top dose mostly 114 µM), without a hit: top-dose activity change, negative = inhibition, actives largely listed as inhibitors; 390,000 tested, 4.4% active; AlphaScreen JMJD2A-Tudor / H3K4me3 peptide binding; also: % is scaled to controls: 0 for no effect and ±100 for the full control effect; nearly all actives have a fitted effect of over 50% in size
12-LOX inh: blocks human arachidonate 12S-lipoxygenase; AID 1671190; 580,000 tested, 1.1% active; Potency, µM (doses to about 108 µM), without a hit: at the top dose activity change, negative = inhibition, usual class: inhibitors; purified 12hLO, xylenol orange hydroperoxide absorbance; P18054; also: % is scaled to controls: 0 for no effect and ±100 for the full control effect
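Hydroperoxide product was detected by ferrous iron/xylenol orange as the 573 to 405 nm absorbance ratio. Arachidonic acid at 40 uM (final) was turned over for 30 min at room temperature by 150 nM human 12hLO, pH 7.0 Hepes buffer, after 15 min compound preincubation.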
BAZ2B block: inhibitors of human BAZ2B bromodomain | Q9UIF8 | AlphaScreen BAZ2B-H3K14Ac peptide displacement | Potency, µM (doses to about 114 µM), for inactives: at the top dose activity change, negative = inhibition, actives largely listed as inhibitors | 360,000 tested, 4.4% active; also: % is scaled to controls: 0 for no effect and ±100 for the full control effect; nearly all actives have a fitted effect of over 60% in size
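Complex of BAZ2B and biotin-H3K14Ac (50 nM apiece) forms over 30 min at RT, then faces library compounds up to 110 uM for another 30 min; AlphaScreen beads added, 20 min dark incubation, luminescence read.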
G9a inh: G9a (human) methyltransferase inhibition; Potency, µM (doses to about 102 µM), inactives show top-dose activity, negative = inhibition, hits mostly inhibitors; AID 504332; G9a H3K9 monomethylation, AlphaScreen, 2 h; 350,000 tested, 8.8% active; also: % is scaled to controls: 0 for no effect and ±100 for the full control effect; nearly all actives have a fitted effect of over 75% in size
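AlphaScreen read-out: biotin-H3K9 peptide (500 nM) methylation by 20 nM enzyme with 20 uM SAM, 2 h at room temperature after 15 min compound preincubation; anti-monomethyl H3K9 antibody plus donor/acceptor beads, 10 min dark.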
Sfp PPTase inh: blocks B. subtilis Sfp PPTase activity; Potency, µM, for the others: largest response in the series, negative = inhibition, actives largely listed as inhibitors; AID 1490; Q9F4F7; Biochemical Sfp PPTase activity, qHTS; 310,000 tested, 3.5% active;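 also: the enzyme is Sfp with the accession as filed and its product quenches rhodamine fluorescence; 0% = enzyme reaction without inhibitor and -100% = no enzyme wells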
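Fluorescence-quenching assay: 15 nM Sfp-PPTase preincubated 15 min at room temperature with compound, then 5 uM rhodamine-CoA and 12.5 uM BHQ-2-labelled YbbR peptide added. Fluorescence (ex 525/em 598 nm) read at start and after 30 min; difference gives rate.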
HP1b chromo inh: inhibitors of HP1-beta chromodomain binding to methylated histone tails; P83916; AlphaScreen HP1-beta / biotin-H3K9me3 peptide binding; Potency, µM (top dose mostly 114 µM), inactives show top-dose activity change, negative = inhibition, actives largely listed as inhibitors; 390,000 tested, 0.56% active; AID 540317; also: nearly all actives have a fitted effect of over 70% in size
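Compound inhibition of the preformed complex between 50 nM HP1-beta and 50 nM biotinylated H3K9me3 peptide was read by AlphaScreen. Buffer was PBS pH 7.4 with 0.01% Tween-20. Incubations ran 30 min at room temperature, with 10 ug/mL donor/acceptor beads.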
The depositor's hits bear a star; i = inactive; ? = inconclusive; · = not tested or not shown; [ ] = remark or other dose. Calls follow the shape of the dose curve; as a rule, active = well fitted curve in the direction sought with a large enough effect; inconclusive = small, poorly fitted or top-dose-only effect, or another doubt; inactive = no such curve, though single readings can be large; an effect the other way counts as inactive or inconclusive. Potency is read from the fitted curve at half-maximal effect.

SMILES	JMJD2A Tudor inh	12-LOX inh	BAZ2B block	G9a inh	Sfp PPTase inh	HP1b chromo inh
COc1ccc(S(=O)(=O)N2CCN(CCNC(=O)COc3ccc(C(C)C)cc3)CC2)cc1	·	35.5µM*	·	·	·	·
COc1ccc2c(c1)C(n1c(C)ccc1C)C(=O)N2Cc1ccc(C(F)(F)F)cc1 (stereo unspecified)	·	12.6µM*	·	·	·	·
C/C(=N/NS(=O)(=O)c1ccc(F)cc1)c1ccncc1	-22.0%	?	-13.6%	22.4µM*	-12.7%	32.3%
CNC(=O)c1c(NC(=O)c2nc3ccccc3s2)sc2c1CCC2	·	·	-9.6%	39.8µM*	17.8µM*	·
COc1cc(-c2onc(C)c2C(=O)NCc2ccc(F)cc2F)cc(OC)c1OC	·	3.8%	·	·	·	·
CCC(C)NC(=O)CC1=CSC2=NC(C)=C(C(=O)OC)C(c3cccc([N+](=O)[O-])c3)N12 (stereo unspecified)	·	8.8%	·	·	·	·
O=C(NCC1CCCO1)Nc1cccc(-c2nnc3n2CCCC3)c1 (stereo unspecified)	·	-12.3%	·	·	·	·
COc1ccccc1-c1nc2c3ccccc3nc(=S)n2[nH]1	-24.7%	?	-2.0%	?	44.7µM*	-5.0%
CCc1c(C)sc(NC(=O)C2CCCO2)c1C#N (stereo unspecified)	-25.2%[57.1 µM]	?	-1.6%	8.91µM*	22.4µM*	?
CCc1cc(OCCOCCN(C)C)ccc1Cl	2.24µM*	?	?	?	-14.2%	?
COc1ccc(CN2C(=O)C(n3c(C)ccc3C)c3cc(OC(F)(F)F)ccc32)cc1 (stereo unspecified)	·	39.8µM*	·	·	·	·
Cc1cccc(-n2c(CNC(=O)c3ccc(S(=O)(=O)N4CCCCC4)cc3)n[nH]c2=S)c1	35.5µM*	?	2.3%	7.08µM*	-1.1%	28.1%
CC(C)Oc1ccccc1OCCN(C)C	31.6µM*	?	44.7µM*	12.6µM*	-54.4%	?
CCOC(=O)C1CCCN(Cc2cccc(Cl)c2)C1 (stereo unspecified)	2.82µM*	?	?	8.91µM*	-12.0%	?
COc1ccc(Cl)cc1NC(=S)N(Cc1ccc(C(=O)O)cc1)Cc1ccc(OC)c(OC)c1	-20.7%	-28.1%	-15.1%	28.2µM*	39.8µM*	-5.9%
O=C(Nc1ccc2[nH]ccc2c1)c1ccccc1	-23.8%	?	-20.2%	?	28.8%	-1.3%
CNC(=O)c1cc(=O)n(CC(=O)Nc2ccc(C(C)=O)cc2)c2ccccc12	·	2.8%	·	·	·	·
O=[N+]([O-])c1ccc(O)c(C2=NNC(c3ccccc3F)C2)c1 (stereo unspecified)	?	61.5%	-31.2%	39.8µM*	19.0%	-0.2%[57 µM]
O=C(c1ccc(Cl)c(S(=O)(=O)N2CCOCC2)c1)N1CCOCC1	1.1%	-0.7%	7.7%	22.6%	12.3%	54.3%
CCOC(=O)c1c[nH]c2ccc3ccccc3c2c1=O	-14.6%	10.5%	-34.1%	-99.8%	-3.7%	18.7%
Cc1ccc(OCCSc2nc3ccccc3n2CC(=O)N2CCOCC2)cc1C	-9.3%	0.2%	-16.7%	?	·	51.4%
O=C1C2=C(NC(=S)NC2c2ccc(Cl)cc2)NC(c2ccc(Cl)cc2)N1c1ccc(Cl)cc1 (stereo unspecified)	?	0.0%	?	50.1µM*	?	17.8%
CN1[C@@H](CCC(=O)N2CCOCC2)CNC(=O)[C@@H]2[C@H]1CCN2C1CCOCC1	·	39.0%[176 µM]	·	·	·	·
CCCN(CCC)S(=O)(=O)c1ccc(C(=O)NCc2ccc3c(c2)OCO3)cc1	-12.0%	11.4%	7.0%	16.0%	19.3%	30.0%
CCC(C)NS(=O)(=O)c1ccc(S(=O)(=O)N2CC=C(c3ccc(F)cc3)CC2)cc1 (stereo unspecified)	?	-19.2%	-25.9%	10µM*	15.4%	?
SMILES	JMJD2A Tudor inh	12-LOX inh	BAZ2B block	G9a inh	Sfp PPTase inh	HP1b chromo inh
CCc1nnc(NS(=O)(=O)c2ccc(NS(=O)(=O)c3ccc(NC(C)=O)cc3)cc2)s1	·	·	-2.0%	-4.3%	8.0%	·
CCOC(=O)CC1C(=O)NCCN1c1nc2ccc(C)cn2c(=O)c1/C=C1\SC(=S)N(CC(C)C)C1=O (stereo unspecified)	-26.1%	·	79.4µM*	?	-3.6%	-17.2%
O=C(c1ccccc1)N1CCCC(n2cc(-c3nc(-c4ccccc4)no3)nn2)C1 (stereo unspecified)	·	2.6%	·	·	·	·
CCC(=O)Nc1nnc(-c2ccco2)o1	44.7µM*	?	?	22.4µM*	-6.5%	30.6%
CN(C)c1ccc(N=Cc2nc(-c3ccccc3)oc2OC(=O)c2cccc(Br)c2)cc1	?	?	35.5µM*	31.6µM*	-3.3%	-22.4%
CC(=O)c1ccc(N2CCN(c3ncnc4c3cnn4C)CC2)cc1	-8.6%	-27.8%	1.7%	7.5%[59 µM]	·	-4.5%
COc1ccc(S(=O)(=O)Nc2cc(C(=O)NCCCN3CCOCC3)ccc2N2CCOCC2)cc1	-22.0%	?	-32.3%	?	8.4%	68.0%
COC(=O)c1c(C)[nH]c(C(=O)C(C)OC(=O)c2ccccc2F)c1C (stereo unspecified)	·	12.2%	·	·	·	·
COc1ccc(OCCSC2=NCC(C)(C)CN2)cc1	·	35.5µM*	·	·	·	·
O=C(CSc1nnc(-c2cccnc2)o1)c1ccc(S(=O)(=O)N2CCCC2)cc1	·	5.8%	·	·	·	·
COc1ccc(C(=O)Oc2ccccc2Cl)cc1Br	·	-2.3%	·	·	·	·
CSc1nc(-c2ccco2)nn1C(=O)c1ccc(C)cc1	20.4%	64.5%	8.0%	44.7µM*	?	61.7%
COc1cccc(-c2noc(-c3occc3Br)n2)c1	·	12.4%	·	·	·	·
O=[N+]([O-])c1cccc(/C=N/n2c(-c3cccnc3)n[nH]c2=S)c1	3.98µM*	?	-36.9%	1.78µM*	?	?
O=C(CSc1nnc(COc2ccccc2)o1)Nc1nccs1	-33.8%	9.4%	79.4µM*	12.7%	11.4%	64.2%
Cc1nnsc1C(=O)N[C@H]1CCN(C(=O)c2cccn2C)[C@H](C(=O)N[C@H](Cc2ccccc2)C(N)=O)C1	·	2.3%	·	·	·	·
O=C(Cn1nc(-c2ccco2)ccc1=O)Nc1ccc(Cl)c(Cl)c1	-8.1%	?	-18.7%	?	56.2µM*	?
CN(C(=O)CN1CCN(c2cc(-c3ccc(-c4ccccc4)cc3)ncn2)CC1)c1ccccc1	·	44.7µM*	·	·	·	·
O=C(NCCCO)c1cc2c(cn1)[nH]c1ccccc12	-20.4%	20.5%	?	9.1%	5.6%	34.6%
COc1ccc(CC(=O)NCc2cn3ccsc3n2)cc1	-25.9%	34.3%	-2.6%	-19.1%	0.5%	39.2%

Source: PubChem BioAssay
